TRb SRC2 PPI: disrupts binding of human TR beta to SRC2 | P10828 | TRbeta-SRC2 peptide binding, fluorescence polarization; receptor liganded with 1 µM T3 | Potency, µM (titrated, usually from 106 µM), for inactives: at the highest dose activity change, negative = inhibition, hits mostly inhibitors | hit rate 0.065% among 280,000;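 also: plate controls were bound peptide for no effect and peptide without receptor for full effect; nearly all actives have a fitted effect of over 50% in size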
Target sequence (P10828 whole entry, looked up): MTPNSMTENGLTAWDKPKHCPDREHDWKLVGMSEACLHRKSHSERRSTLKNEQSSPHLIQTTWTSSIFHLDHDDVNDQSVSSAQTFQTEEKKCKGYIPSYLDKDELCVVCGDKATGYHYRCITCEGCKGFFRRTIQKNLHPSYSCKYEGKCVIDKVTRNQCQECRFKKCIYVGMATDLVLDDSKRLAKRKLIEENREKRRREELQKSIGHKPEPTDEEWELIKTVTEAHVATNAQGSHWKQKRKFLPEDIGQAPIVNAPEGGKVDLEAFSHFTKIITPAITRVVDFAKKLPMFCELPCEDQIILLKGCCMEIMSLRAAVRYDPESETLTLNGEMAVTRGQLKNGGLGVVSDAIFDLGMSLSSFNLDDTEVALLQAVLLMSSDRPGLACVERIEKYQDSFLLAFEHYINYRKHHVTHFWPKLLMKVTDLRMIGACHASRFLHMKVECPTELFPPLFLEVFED
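Polarization signal, normalized between peptide-alone and full complex controls, measured compound effects on T3-liganded human TRb LBD (0.6 uM) binding 20 nM Texas Red SRC2 peptide after 5 hr.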
BLM inh-1: blocks DNA unwinding by human BLM helicase. AID 2528. hit rate 0.2% among 350,000. P54132. Potency, µM (highest dose often 56.1 µM), without a hit: at the highest dose activity change, negative = inhibition, actives largely listed as inhibitors. recombinant BLM DNA unwinding, fluorescence dequenching;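 also: plate controls were vehicle for no effect and no enzyme for full effect; nearly all actives have a fitted effect of over 35% in size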
WRN helicase inh: WRN helicase (human) inhibition | AID 651768 | hit rate 0.46% among 360,000 | Q14191 | Potency, µM (highest dose often 114 µM), for the others: top-dose activity change, negative = inhibition, hits mostly inhibitors | WRN helicase unwinding, fluorescent forked duplex, kinetic; also: nearly all actives have a fitted effect of over 55% in size
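WRN at 20 nM final was preincubated with compound for 15 min at room temperature; reaction started with 100 nM forked duplex oligonucleotide carrying fluorophore and quencher plus 2 mM ATP (final). Unwinding followed kinetically by red fluorescence (ex 525/em 598 nm).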
RECQ1 inh-1: blocks DNA unwinding by human RECQ1; RECQ1 DNA unwinding, red fluorescence kinetic read; hit rate 0.54% among 240,000; P46063; Potency, µM (titrated, usually from 57.3 µM), without a hit: at the top dose activity, negative = inhibition, actives largely listed as inhibitors;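 also: plate controls were vehicle for no effect and no enzyme for full effect; nearly all actives have a fitted effect of over 30% in size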
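RECQ1T1 50 nM; forked duplex (20 bp + 30-nt ss tails) 200 nM, ATP 2 mM final; pH 8.0, 2 mM MgCl2, 2.5 ug/ml poly(dI-dC); 15 min compound preincubation; discontinuous kinetic read over 2 h at RT.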
APE1 inh-1: inhibitors of human APE1 endonuclease; Potency, µM (highest dose often 65.8 µM), for inactives: top-dose activity change, negative = inhibition, most hits filed as inhibitors; hit rate 0.35% among 350,000; P27695; recombinant APE1, TAMRA/BHQ-2 abasic DNA cleavage fluorescence; AID 2517;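 also: plate controls were vehicle for no effect and reference inhibitor for full effect; nearly all actives have a fitted effect of over 55% in size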
Target sequence (P27695 whole entry, looked up): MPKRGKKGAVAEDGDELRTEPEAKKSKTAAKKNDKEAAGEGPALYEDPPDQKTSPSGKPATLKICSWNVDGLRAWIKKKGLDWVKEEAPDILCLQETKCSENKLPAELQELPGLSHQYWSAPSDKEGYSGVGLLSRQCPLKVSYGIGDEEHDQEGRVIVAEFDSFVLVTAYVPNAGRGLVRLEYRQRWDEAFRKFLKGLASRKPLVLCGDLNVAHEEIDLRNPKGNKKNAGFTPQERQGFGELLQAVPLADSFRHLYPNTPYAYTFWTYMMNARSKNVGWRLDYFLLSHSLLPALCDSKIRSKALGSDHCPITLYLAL
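Compound pre-exposure to 0.75 nM APE1, 15 min at ambient temperature. Reaction initiated with 50 nM TAMRA/BHQ-2 THF substrate, read immediately in kinetic mode, 525 nm excitation, 598 nm emission.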
TexasRed fluor: counter-screen for TRb-SRC2 inhibitors: fluorescence interference | AID 1479 | TRb/SRC2 Texas Red total fluorescence interference | hit rate 0.29% among 280,000 | Potency, µM (top dose mostly 106 µM), inactives show at the top dose fluorescence change, negative = quenching; active = well fitted curve in either direction with a large enough effect; inconclusive = small, poorly fitted or top-dose-only effect
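Human TRb ligand-binding domain at 0.6 uM with 20 nM Texas Red SRC2 peptide in Tris buffer containing 1 uM T3 and 5% DMSO, incubated with compound 5 h at ambient temperature. Total fluorescence (555/632 nm) calculated as parallel + 2 × perpendicular.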
APE1 dye cs: counter-screen for APE1 inhibitors: DNA dye displacement. AID 2564. shares compounds with APE1 inh-1. Potency, µM (titrated, usually from 28.5 µM), without a hit: at the top dose activity change, negative = inhibition, hits mostly inhibitors. DNA fluorescent dye displacement counterscreen, fluorescence. hit rate 7% among 480;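 also: loss of thiazole orange fluorescence as the dye is displaced from duplex DNA; 0% = ThO with dsDNA and no compound and -100% = ThO without dsDNA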
Endo IV inh: blocks E. coli endonuclease IV DNA cleavage. E. coli Endo IV, fluorogenic AP-site DNA cleavage. AID 2565. Potency, µM (top dose mostly 27.1 µM), without a hit: top-dose activity change, negative = inhibition, actives largely listed as inhibitors. shares compounds with APE1 inh-1. hit rate 4% among 560;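 also: plate controls were uninhibited enzyme wells for no effect and no enzyme buffer wells for full effect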
APE1 inh-2: APE1 (human) endonuclease inhibition, confirmation; shares compounds with APE1 inh-1; Potency, µM (highest dose often 57.1 µM), for the others: at the top dose activity change, negative = inhibition, actives largely listed as inhibitors; purified APE1, fluorogenic abasic-site DNA cleavage; hit rate 44% among 750; also: nearly all actives have a fitted effect of over 30% in size
APE1 FP: compounds that displace a DNA probe from human APE1; shares compounds with APE1 inh-1; APE1 binding to TAMRA-labelled double-stranded DNA, fluorescence polarization displacement; Potency, µM (titrated, usually from 28.5 µM), for the others: top-dose activity, negative = inhibition, hits mostly inhibitors; hit rate 7% among 480
BLM inh-2: BLM (human) helicase inhibition, confirmation. BLM DNA unwinding, fluorescence quenching, biochemical. hit rate 40% among 220. shares compounds with BLM inh-1. Potency, µM, without a hit: max response, negative = inhibition, hits mostly inhibitors;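 also: strand separation dequenches TAMRA so unwinding raises red fluorescence; series mostly up to about 69 µM; nearly all actives have a fitted effect of over 45% in size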
RECQ1 inh conf: confirmation of human RECQ1 helicase inhibitors; Potency, µM (series often up to 229 µM), inactives show at the top dose activity change, negative = inhibition, usual class: inhibitors; shares compounds with RECQ1 inh-1; RECQ1 helicase DNA unwinding, fluorescence; hit rate 28% among 610; also: nearly all actives have a fitted effect of over 45% in size
RECQ1 ADP FP: counter-screen for RECQ1 inhibitors: ADP displacement | Potency, µM (series often up to 228 µM), for the others: top-dose activity change, negative = inhibition, most hits filed as inhibitors | AID 2711 | hit rate 27% among 530 | ADP fluorescence polarization displacement counterscreen | shares compounds with RECQ1 inh-1; also: nearly all actives have a fitted effect of over 45% in size
RECQ1 inh-2: confirmation of human RECQ1 helicase inhibitors. shares compounds with RECQ1 inh-1. recombinant RECQ1 DNA unwinding, red fluorescence. Potency, µM (highest dose often 119 µM), inactives show at the top dose activity, negative = inhibition, hits mostly inhibitors. hit rate 15% among 1,100; also: nearly all actives have a fitted effect of over 50% in size
An asterisk follows results filed as active; [ ] = another dose, or the depositor's remark. An excerpt weighted towards active compounds, which were near 0.91% of everything screened. Unless noted, calls follow the shape of the dose curve; as a rule, active = well fitted curve in the direction sought with a large enough effect; inconclusive = small, poorly fitted or top-dose-only effect, or another doubt; inactive = no such curve, though single readings can be large; an effect the other way counts as inactive or inconclusive. Unless noted, % is scaled to controls: 0 for no effect and ±100 for the full control effect; potency is read from the fitted curve at half-maximal effect.

What do the screens show for `CC(C)C1Nc2c(O)cc(Cl)c([N+](=O)[O-])c2C2C=CCC21` (stereo unspecified)?
TRb SRC2 PPI: inconclusive; BLM inh-1: -7.4%; WRN helicase inh: -3.3%[11.6 µM]; RECQ1 inh-1: inconclusive; APE1 inh-1: -22.0%; TexasRed fluor: 14.3%

How did CCCC/C=C\CCCCCCCCCC=O do in these assays?
TRb SRC2 PPI: 8.7%[201 µM]; TexasRed fluor: 2.9%[201 µM]

How did CCCSC1=N/C(=C\C=C\c2ccco2)C(=O)S1 do in these assays?
TRb SRC2 PPI: -18.2%; BLM inh-1: 20µM*; WRN helicase inh: inconclusive; RECQ1 inh-1: 7.94µM*; APE1 inh-1: 3.98µM*; TexasRed fluor: inconclusive; APE1 dye cs: -3.1%; Endo IV inh: 17.7%; APE1 inh-2: inconclusive; APE1 FP: inconclusive; RECQ1 inh conf: 31.6µM*; RECQ1 ADP FP: 12.6µM*; RECQ1 inh-2: inconclusive

How did CCn1c(SCC(=O)c2ccc(O)c(O)c2)nnc1-c1ccccc1OC do in these assays?
TRb SRC2 PPI: 1.7%; BLM inh-1: -5.0%; WRN helicase inh: 20µM*; RECQ1 inh-1: 14.1µM*; APE1 inh-1: inconclusive; TexasRed fluor: 0.7%; APE1 dye cs: 3.9%; Endo IV inh: 90.2%; APE1 inh-2: inconclusive; APE1 FP: 2.2%; RECQ1 inh-2: 2µM*

How did C/C(=N\NC(N)=S)C1C2C3CC4C5CC(C42)C1C53 (stereo unspecified) do in these assays?
TRb SRC2 PPI: -1.7%; BLM inh-1: -2.4%; WRN helicase inh: 0.6%; RECQ1 inh-1: -0.7%; APE1 inh-1: -4.9%; TexasRed fluor: -1.5%

How did Cc1cccn2c(=O)c(C=C(C#N)C#N)c(N3CCN(C)CC3)nc12 do in these assays?
BLM inh-1: -1.1%; WRN helicase inh: 2.0%; APE1 inh-1: 8.5%

Results for O=C1c2ccccc2C(=O)N1/N=C/c1ccc(O)c(O)c1O ?
TRb SRC2 PPI: 3.0%; BLM inh-1: -24.3%; WRN helicase inh: 8.91µM*; RECQ1 inh-1: 6.31µM*; APE1 inh-1: 0.708µM*; TexasRed fluor: inconclusive; APE1 dye cs: -9.8%; Endo IV inh: 73.2%; APE1 inh-2: inconclusive; APE1 FP: 4.1%; RECQ1 inh conf: inconclusive; RECQ1 ADP FP: 35.5µM*

What do the screens show for `O=C(O)c1ccc(N2C(=O)c3cccc4c(C(=O)O)ccc(c34)C2=O)cc1`?
TRb SRC2 PPI: 0.5%; BLM inh-1: -8.2%; WRN helicase inh: 50.1µM*; RECQ1 inh-1: inconclusive; APE1 inh-1: 12.6µM*; TexasRed fluor: -2.5%; APE1 dye cs: -4.0%; Endo IV inh: 5.4%; APE1 inh-2: inconclusive; APE1 FP: -95.2%; RECQ1 inh-2: inconclusive

Results for Cc1ccc(S(=O)(=O)NC(=O)O[C@@H]2C(=O)c3cc(Br)ccc3O[C@H]2c2ccc3c(c2)OCO3)cc1 ?
TRb SRC2 PPI: -9.0%; BLM inh-1: -4.2%; RECQ1 inh-1: 7.0%; APE1 inh-1: 1.5%; TexasRed fluor: -1.4%

What do the screens show for `c1ccc(CNc2c3ccccc3nc3ccccc23)cc1`?
BLM inh-1: 100.1%; WRN helicase inh: inconclusive; APE1 inh-1: -30.1%

How did O=C(O)Cc1ccc(C(=O)CSc2ccccc2)s1 do in these assays?
TRb SRC2 PPI: 3.7%; BLM inh-1: -29.8%; WRN helicase inh: inconclusive; RECQ1 inh-1: inconclusive; APE1 inh-1: inconclusive; TexasRed fluor: -7.1%; APE1 dye cs: -2.6%; Endo IV inh: 7.0%; APE1 inh-2: inconclusive; APE1 FP: 8.3%; RECQ1 inh-2: 13.5%

Results for COc1ccc(N2Cc3cccc(C(=O)O)c3C2=O)cc1 ?
TRb SRC2 PPI: 8.9%; BLM inh-1: 15.8µM*; WRN helicase inh: 50.1µM*; RECQ1 inh-1: 14.1µM*; APE1 inh-1: 12.6µM*; TexasRed fluor: -3.3%; APE1 dye cs: 4.1%; Endo IV inh: -1.4%; APE1 inh-2: 3.98µM*; APE1 FP: inconclusive; BLM inh-2: 16.2µM*; RECQ1 inh conf: 25.1µM*; RECQ1 ADP FP: -32.1%[91.9 µM]; RECQ1 inh-2: 4.47µM*

How did CC1(C)C(C=C(Cl)Cl)[C@H]1C(=O)OCc1cccc(Oc2ccccc2)c1 (stereo partly specified) do in these assays?
TRb SRC2 PPI: 6.6%[201 µM]; TexasRed fluor: 0.2%[201 µM]

Results for Nc1ccc2c(c1Cl)C(=O)c1ccc(N)c(Cl)c1C2=O ?
TRb SRC2 PPI: -1.1%; BLM inh-1: 14.1µM*; WRN helicase inh: -26.5%[11.6 µM]; RECQ1 inh-1: inconclusive; APE1 inh-1: 8.91µM*; TexasRed fluor: inconclusive; APE1 dye cs: 6.31µM*; Endo IV inh: inconclusive; APE1 inh-2: 14.1µM*; APE1 FP: inconclusive; RECQ1 inh-2: inconclusive

Source: PubChem
